From PubChem
The list is not random: actives were taken first. Their share in the collection is about 8%.
KB-V1 cytotox = KB-V1 MDR subline cytotoxicity; KB-V1 MDR cells viability, CellTiter-Glo, 72 h; 400,000 compounds, 3.4% hits; Potency, µM (top dose mostly 46.1 µM), usual class: cytotoxic; further: nearly all actives have a fitted effect of over 60% in size
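KB-V1 MDR subline cells in DMEM (phenol-red free, 10% FBS) exposed to compounds in qHTS concentration series for 72 h at 37 degrees C. Viability read by CellTiter-Glo luminescence; concentration-effect curves fitted after normalization and correction.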
HT1080NT lethal = kills 2HG-producing HT-1080-NT fibrosarcoma cells. Potency, µM (series often up to 46.1 µM), hits mostly cytotoxic. 360,000 compounds, 1.6% hits. HT-1080-NT fibrosarcoma viability, CellTiter-Glo ATP luminescence, 48 h;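 further: NT is the 2HG producing partner of a matched IDH1 knockdown line; nearly all actives have a fitted effect of over 55% in size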
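Viability by CellTiter-Glo luminescence after 48 h compound exposure at 37C of HT-1080-NT cells (750/well, RPMI, 5% FBS). % activity scaled between DMSO wells and medium-only wells, then curve-fitted and categorized by curve class.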
KB-3-1 tox = KB-3-1 parental cell cytotoxicity; AID 1347075; KB-3-1 viability, CellTiter-Glo ATP luminescence, 72 h; 400,000 compounds, 1.4% hits; Potency, µM (titrated, usually from 46.1 µM), most hits filed as cytotoxic; further: nearly all actives have a fitted effect of over 60% in size
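Using CellTiter-Glo luminescence, growth of non-resistant KB-3-1 adenocarcinoma cells is assessed 72 h after pin-tool compound addition at 37 °C. Normalized responses across the concentration series yield fitted curves.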
SW480 rerep = DNA re-replication induction in SW480 cells; SW480 DNA re-replication, Hoechst DNA content imaging, 48 h; Potency, µM (top dose mostly 46.1 µM), most hits filed as activators; 340,000 compounds, 1.8% hits; further: nearly all actives have a fitted effect of over 55% in size
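Image-based read-out: total Hoechst fluorescence of nuclei (405 nm excitation, 500-530 nm emission), with hits raising the fraction of high-intensity nuclei. SW480 colon cells incubated 48 hr with compounds at 37 C.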
MCF10A rereplic = DNA re-replication induction in MCF 10a cells. MCF 10A DNA re-replication, Hoechst nuclear intensity, 48 h. Potency, µM (top dose mostly 46.1 µM), usual class: activators. 350,000 compounds, 2.9% hits; further: nearly all actives have a fitted effect of over 50% in size
HT1080 IDH1KD tx = kills HT-1080 cells with IDH1 knockdown. HT-1080 IDH1 knockdown viability, ATP luminescence, 48 h. Potency, µM (highest dose often 46.1 µM), usual class: cytotoxic. 360,000 compounds, 2% hits. AID 686971
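In this qHTS, HT-1080 cells depleted of IDH1 are exposed for 48 h at 37 °C to compound titrations. Toxicity is scored from CellTiter-Glo luminescence, with DMSO as full viability and medium alone as none.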
Large screens that a line does not name were inactive. The call rests on the fitted dose curve; in most records, active means well fitted curve in the direction sought with a large enough effect; inconclusive means small, poorly fitted or top-dose-only effect, or another doubt; inactive means no such curve, though single readings can be large; an effect the other way counts as inactive or inconclusive.

C1=NCCc2c1[nH]c1ccccc21	KB-V1 cytotox 16µM, HT1080NT lethal inconclusive, KB-3-1 tox inconclusive, SW480 rerep 4.1µM, MCF10A rereplic 16µM, HT1080 IDH1KD tx 16µM
Cn1cc(/C=C(\C(=O)O)C(C(=O)O)=C2CCCCC2)c2ccccc21	none
CCc1ccc2c(c1)Sc1ccccc1CC2N1CCN(C)CC1 (configuration not stated)	SW480 rerep 26µM, MCF10A rereplic inconclusive
CC(=O)N1CCCc2cc(S(=O)(=O)N3CCCC(C(=O)Nc4cccc(F)c4)C3)ccc21 (configuration not stated)	KB-3-1 tox inconclusive
CCOc1ccc(-n2c(-c3cccs3)nc3ccccc3c2=O)cc1	none
CC1(c2ccccc2)CC(C)(C)N2C(=O)C3(C(C#N)=C(N)Oc4cc(O)ccc43)c3cccc1c32 (configuration not stated)	KB-V1 cytotox 21µM, HT1080NT lethal inconclusive, MCF10A rereplic inconclusive, HT1080 IDH1KD tx inconclusive
CCCCn1c(O)c(C(CC)=Nc2ccc(OCC)cc2)c(=O)[nH]c1=O	KB-V1 cytotox 21µM, KB-3-1 tox inconclusive
CCC1Nc2ncnc(N3CCN(c4ccccn4)CC3)c2N(Cc2ccc(Br)cc2)C1=O (configuration not stated)	KB-3-1 tox inconclusive, SW480 rerep inconclusive
CCCS(=O)(=O)NC(=O)C1(C)CCCN(C(=O)c2ccccc2OC)C1 (configuration not stated)	HT1080NT lethal inconclusive (no result: SW480 rerep, MCF10A rereplic)
Cc1ccc(C2CC3CCC(C2)N3Cc2ccccc2F)cc1 (configuration not stated)	KB-V1 cytotox inconclusive, HT1080NT lethal inconclusive, KB-3-1 tox inconclusive, SW480 rerep inconclusive, MCF10A rereplic inconclusive, HT1080 IDH1KD tx 15µM
CC1(C)S[C@@H]2[C@H](N)C(=O)N2C1C(=O)O (some centres not stated)	none (no result: KB-V1 cytotox, HT1080NT lethal, KB-3-1 tox, HT1080 IDH1KD tx)
CC(C)(C)NCC(O)c1ccccc1Cl (configuration not stated)	none (no result: KB-V1 cytotox, HT1080NT lethal, KB-3-1 tox, HT1080 IDH1KD tx)
COc1ccccc1CCNC1C2CC3CC(C2)CC1C3 (configuration not stated)	KB-V1 cytotox 15µM, SW480 rerep inconclusive
CCCCn1c(O)c(C(CC)=Nc2ccc(OC)cc2OC)c(=O)[nH]c1=O	KB-V1 cytotox 21µM, KB-3-1 tox inconclusive, SW480 rerep inconclusive, MCF10A rereplic inconclusive
CC(Oc1ccc(Cl)cc1Cl)c1nc(-c2ccc(NC(=O)c3ccncc3)cc2)no1 (configuration not stated)	KB-V1 cytotox inconclusive, KB-3-1 tox inconclusive, SW480 rerep inconclusive, MCF10A rereplic 23µM, HT1080 IDH1KD tx inconclusive
O=C(Nc1cccc(Br)c1)Oc1cccc2cccnc12	KB-V1 cytotox inconclusive, HT1080NT lethal 16µM, KB-3-1 tox inconclusive, HT1080 IDH1KD tx inconclusive (no result: SW480 rerep, MCF10A rereplic)
C[C@H]1CCCC(=O)CCC/C=C/c2cc(O)cc(O)c2C(=O)O1	KB-V1 cytotox 16µM
O=C(c1ccc2c(c1)N(Cc1c(F)cccc1Cl)C(=O)c1ccccc1S2)N1CCC2(CC1)OCCO2	none (no result: HT1080NT lethal, SW480 rerep, MCF10A rereplic, HT1080 IDH1KD tx)
CCn1nc(/C=C/c2ccccc2)nc2c(=O)n(C)c(=O)nc1-2	KB-V1 cytotox inconclusive, HT1080NT lethal 4.1µM, KB-3-1 tox 4.1µM, SW480 rerep inconclusive, MCF10A rereplic 11µM, HT1080 IDH1KD tx 1.8µM
CCOC(=O)c1c(NC(=O)C(c2ccccc2)c2ccccc2)sc2c1C1CCN2CC1	KB-V1 cytotox 23µM, KB-3-1 tox inconclusive, SW480 rerep inconclusive, MCF10A rereplic inconclusive
O=S1(=O)N(Cc2ccccc2)CCCN1Cc1ccc(F)cc1Cl	none (no result: HT1080NT lethal, SW480 rerep, MCF10A rereplic, HT1080 IDH1KD tx)
CCn1c(=N)n(Cc2ccccc2F)c2ccccc21	none
CCc1nc2ccc(C(=O)N3CCN(C(=O)c4ccco4)CC3)cn2c1N(C)Cc1ccc(OC)cc1	HT1080NT lethal inconclusive (no result: SW480 rerep, MCF10A rereplic)
CN(C)C(=O)Oc1ccc(Cl)c2cccnc12	none
